Test results published in PubChem BioAssay (EPA / NIEHS).
Inconclusive results are not listed. Active and inactive are the calls of the source. The calls were made as follows: active = hit-call score of the fitted dose curve at least 0.9, where 1 is the maximum; inconclusive = response in the unintended direction; inactive = score below 0.9.

Biological target: human Vitamin D Receptor (VDR), VDR (gene 7421) (UniProt P11473)
Test: ATG_VDR_TRANS: Attagene TRANS-FACTORIAL HepG2 Assay for human Vitamin D Receptor (VDR) (AID 2283022)
Outline: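 Transactivation by an exogenous VDR-Gal4 chimera in transiently transfected HepG2 cells was measured as reporter transcript level 24 hours after chemical treatment. RT-PCR products were analysed by capillary electrophoresis and fitted in the positive direction relative to DMSO.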

Sequence of human Vitamin D Receptor (VDR), VDR (gene 7421) (P11473 whole entry, looked up): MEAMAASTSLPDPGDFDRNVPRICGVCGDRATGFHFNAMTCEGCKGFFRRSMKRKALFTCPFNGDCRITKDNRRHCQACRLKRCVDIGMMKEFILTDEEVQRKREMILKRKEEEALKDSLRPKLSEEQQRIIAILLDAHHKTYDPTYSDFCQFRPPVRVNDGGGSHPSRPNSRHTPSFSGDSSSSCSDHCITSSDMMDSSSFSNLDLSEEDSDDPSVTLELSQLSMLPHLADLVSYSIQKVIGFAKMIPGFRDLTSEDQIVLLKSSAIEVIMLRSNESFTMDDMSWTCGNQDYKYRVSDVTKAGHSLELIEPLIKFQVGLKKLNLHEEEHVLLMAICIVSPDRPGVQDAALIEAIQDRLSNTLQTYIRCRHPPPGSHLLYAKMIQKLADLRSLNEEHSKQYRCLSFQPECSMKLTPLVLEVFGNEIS

outcome, inactive:
Nc1ccc(N=Nc2ccccc2)c(N)n1, Cc1ccc2oc(=O)ccc2c1, CC(C)COC(=O)C=Cc1ccccc1, CC(C)(C)C(=O)CCc1ccc(Cl)cc1, CC(=O)[C@H]1[C@H](C#N)C[C@H]2[C@@H]3CC=C4C[C@@H](O)CC[C@]4(C)[C@H]3CC[C@@]21C, C=C(C)C(=O)OCCO, CC(=O)[C@@]1(O)CC[C@H]2[C@@H]3C[C@H](C)C4=CC(=O)C=C[C@]4(C)[C@@]3(F)[C@@H](O)C[C@@]21C, O=c1c2ccccc2nnn1CCl, CC1=Nc2ccc3ccccc3c2C1(C)C, C=C(C)c1cccc(C(C)(C)N=C=O)c1, OCCN(CCO)c1ccccc1, CCOC(=O)CC, CCCCCCCC/C=C\CCCCCCCC(=O)OCCO, Cc1cc(=O)n(-c2ccccc2)n1C, O=S1(=O)OC(c2ccc(O)cc2)(c2ccc(O)cc2)c2ccccc21, O=S(=O)(O)c1ccccc1C=Cc1ccc(-c2ccc(C=Cc3ccccc3S(=O)(=O)O)cc2)cc1, NNC(=O)c1cccc(C(=O)NN)c1, COc1c2ccoc2cc2oc(=O)ccc12, CCOC(=O)NNc1nncc2ccccc12, CC(=O)OCC(C)OC(C)=O (stereo not given), CCCCCCOc1cc(C)c(O)c(C)c1C, COC(=O)c1sccc1S(N)(=O)=O, OCCc1ccncc1, O=P(O)(O)Oc1ccccc1, CCOC(=O)[C@H](C)O, O=C1CCCC1, CCOC(F)(F)C(F)(F)C(F)(F)C(F)(F)F, CCCCCCCCCCOC(C)=O, Cn1c([N+](=O)[O-])cnc1COC(N)=O, CCCCCCCCCCc1ccccc1, CCCC(C)CCC(C)=O (stereo not given), CCc1c(C(=O)O)c(=O)cnn1-c1ccc(Cl)cc1, CCCOC(=O)CCCCC(=O)OCCC, CN(C)c1ccc(N=Nc2ccccc2C(=O)O)cc1, CCOC(=O)Cc1cccc2ccccc12
